# Measured values as given in the supplement of paper PMC13380429.
# Columns and labels:
# [1] = tested on: Vero E6 infected with SARS-CoV-2; test: morphology score (similarity to uninfected cells); higher = more like uninfected cells; details: 24 h
# [2] = tested on: Vero E6 infected with SARS-CoV-2; test: SARS-CoV-2 infection rate relative to infected DMSO; higher = more infection, active = 60 or less; details: 24 h
Compound,morphology score [1],SARS-CoV-2 infection rate [2]
COc1ccc(S(=O)(=O)N2c3ccc(Cl)cc3[C@](O)(c3ccccc3Cl)[C@@H]2C(=O)N2CCC[C@H]2C(N)=O)cc1OC [relcovaptan] (10 µM),-0.0372,106% (inactive)
CC12CCC(CC1=O)C2(C)C (stereo not drawn) [camphor-(+)] (10 µM),0.101,107% (inactive)
Cc1ncc(-c2ccnc(Nc3ccc(S(C)(=O)=O)cc3)n2)n1C(C)C (0.833333 µM),-0.165,99.5% (inactive)
Nc1nccc2c1ncn2C1C=C(CO)C(O)C1O (stereo not drawn) [3-deazaneplanocin-A] (10 µM),-0.104,112% (inactive)
N#Cc1cnc2cnc(NCc3cccnc3)cc2c1Nc1ccc(F)c(Cl)c1 (10 µM),0.0314,102% (inactive)
O=C1NC(c2cccc([N+](=O)[O-])c2)=CCN1c1ccccc1O [icilin] (10 µM),0.0675,100% (inactive)
c1cncc(CN2CCC(n3ncc4c(N5CCOCC5)nc(-c5ccc6[nH]ccc6c5)nc43)CC2)c1 (0.833333 µM),0.491,69% (inactive)
C[C@H](Nc1ncnc2[nH]cnc12)c1cc2ccc(F)cc2nc1-c1ccccn1 (10 µM),0.0578,114% (inactive)
CC1(C)C[C@@H]1C(=O)N/C(=C\CCCCSC[C@H](N)C(=O)O)C(=O)O [Cilastatin Sodium] (10 µM),0.215,88.5% (inactive)
O=C1C2CC=CCC2C(=O)N1SC(Cl)(Cl)Cl (stereo not drawn) [captan] (10 µM),0.232,93% (inactive)
C[C@@H]1C[C@H]2[C@@H]3CCC4=CC(=O)C=C[C@]4(C)[C@@]3(F)[C@@H](O)C[C@]2(C)[C@@]1(O)C(=O)COP(=O)(O)O (10 µM),0.0439,99% (inactive)
Cc1cc(Oc2ccc3nc(COc4ccc(CC5SC(=O)NC5=O)cc4)n(C)c3c2)cc(C)c1N (stereo not drawn) [efatutazone] (10 µM),0.36,93.5% (inactive)
Cc1ccccc1NC(=N)Nc1ccccc1C [ditolylguanidine] (10 µM),-0.286,117% (inactive)
NCCCCN [putrescine] (10 µM),0.0364,94% (inactive)
CC[C@@H](Nc1c(Nc2cccc(C(=O)N(C)C)c2O)c(=O)c1=O)c1ccc(C)o1 [navarixin] (10 µM),-0.0629,110% (inactive)
CN(C)C(=O)c1ccc(S(=O)(=O)c2ccc(NC(=O)[C@@](C)(O)C(F)(F)F)c(Cl)c2)cc1 (10 µM),0.28,104% (inactive)
CCN1C(=O)NC(c2ccccc2)C1=O (stereo not drawn) [ethotoin] (10 µM),0.221,97% (inactive)
CN(C)C(=O)CCSC(SCCC(=O)O)c1cccc(/C=C/c2ccc3ccc(Cl)cc3n2)c1 (stereo not drawn) (10 µM),0.011,108% (inactive)
C[C@@H]1[C@H](O)[C@@H](C)/C=C/C=C/C=C/C=C/C=C/C=C/C=C/[C@H](O[C@@H]2O[C@H](C)[C@@H](O)[C@H](N)[C@@H]2O)C[C@@H]2O[C@](O)(C[C@@H](O)C[C@@H](O)[C@H](O)CC[C@@H](O)C[C@@H](O)CC(=O)O[C@H]1C)C[C@H](O)[C@H]2C(=O)O [amphotericin-b] (10 µM),0.132,107% (inactive)
C#C[C@]1(O)CC[C@H]2[C@@H]3CCC4=C(CCC(=O)C4)[C@H]3CC[C@@]21C [noretynodrel] (10 µM),0.0184,108% (inactive)

Compound,morphology score [1],SARS-CoV-2 infection rate [2]
CN(C)C(=O)n1nnnc1Cc1ccc(-c2ccccc2)cc1 (0.833333 µM),0.00131,85% (inactive)
CCC(NC(C)C)C(O)c1ccc(O)c(O)c1 (stereo not drawn) [isoetharine] (10 µM),0.128,93% (inactive)
CC(C)n1nc(-c2ccc3oc(N)nc3c2)c2c(N)ncnc21 (0.833333 µM),-0.0142,102% (inactive)
N#Cc1ccc2[nH]cc(CCCCN3CCN(c4ccc5oc(C(N)=O)cc5c4)CC3)c2c1 [vilazodone] (0.833333 µM),0.0471,102% (inactive)
COc1ccc2cc1Oc1ccc(cc1)C[C@H]1c3cc(c(OC)cc3CCN1C)Oc1c(OC)c(OC)cc3c1[C@H](C2)N(C)CC3 [tetrandrine] (10 µM),0.509,12% (active)
Oc1ccc2c3c1O[C@H]1c4[nH]c5c(c4C[C@@]4(O)[C@@H](C2)N(CC2CC2)CC[C@]314)C[C@@]1(O)[C@H]2Cc3ccc(O)c4c3[C@@]1(CCN2CC1CC1)[C@H]5O4 [nor-binaltorphimine] (10 µM),-0.0703,114% (inactive)
CCOC(=O)c1ccc(O)cc1 [ethyl-paraben] (10 µM),-0.0381,104% (inactive)
CN[C@@H](C)CC1CCCCC1 [propylhexedrine] (10 µM),-0.0197,110% (inactive)
CC(=O)OCC(=O)NCCCOc1cccc(CN2CCCCC2)c1 [roxatidine-acetate] (10 µM),0.0141,110% (inactive)
CCS(=O)(=O)N(C)[C@@H]1c2cc(C#N)ccc2OC(C)(C)[C@H]1O.CCS(=O)(=O)N(C)[C@H]1c2cc(C#N)ccc2OC(C)(C)[C@@H]1O (racemic) [chromanol-(+/-)] (10 µM),0.241,98.5% (inactive)
COc1ccc(/C=C/CCCCOc2ccc(C(=O)c3cccc(C(=O)O)c3)cc2CCC(=O)O)cc1 (10 µM),0.0773,95% (inactive)
CCc1oc2ccccc2c1C(=O)c1cc(Br)c(O)c(Br)c1 [benzbromarone] (10 µM),0.145,85.5% (inactive)
NCCCS(=O)(=O)O [tramiprosate] (10 µM),0.072,104% (inactive)
CNC(=O)[C@@H](c1ccccc1)N1CCc2cc(OC)c(OC)cc2[C@@H]1CCc1ccc(C(F)(F)F)cc1 [almorexant] (10 µM),-0.0542,105% (inactive)
N[C@@H](CSCCCO)C(=O)O [fudosteine] (10 µM),0.0399,104% (inactive)
O=C1c2cccc(O)c2C(=O)c2c(O)cccc21 [dantron] (10 µM),-0.0545,103% (inactive)
CC(C)(C(=O)NCC(F)(F)C(F)(F)F)C(=O)N[C@@H]1C(=O)Nc2ccccc2-c2ccccc21 (10 µM),0.217,86% (inactive)
CCCC[C@H](NC(=O)[C@@H]1[C@@H]2[C@H](CN1C(=O)[C@@H](NC(=O)NC1(CS(=O)(=O)C(C)(C)C)CCCCC1)C(C)(C)C)C2(C)C)C(=O)C(=O)NC1CC1 [narlaprevir] (10 µM),0.157,111% (inactive)
NC(=O)CN1CC(O)CC1=O (stereo not drawn) [oxiracetam] (10 µM),-0.00498,107% (inactive)
COc1ccc(-n2nc(C(F)(F)F)cc2-c2ccc(Cl)cc2)cc1 (0.833333 µM),-0.0472,101% (inactive)

Compound,morphology score [1],SARS-CoV-2 infection rate [2]
CC1=C(/C=C/C(C)=C/C=C/C(C)=C/C=C/C=C(C)/C=C/C=C(C)/C=C/C2=C(C)C(=O)[C@@H](O)CC2(C)C)C(C)(C)C[C@H](O)C1=O [astaxanthin] (10 µM),0.0152,107% (inactive)
COc1cc2c(cc1OC)[C@@H](Cc1cc(OC)c(OC)c(OC)c1)[N+](C)(CCCOC(=O)CC/C=C/CCC(=O)OCCC[N+]1(C)CCc3cc(OC)c(OC)cc3[C@H]1Cc1cc(OC)c(OC)c(OC)c1)CC2 (stereo partly drawn) [mivacurium] (10 µM),-0.0909,104% (inactive)
C/C(=N\NC(=O)[C@@H]1C(=O)NC[C@H]1c1ccccc1)c1cccc(Br)c1 (10 µM),-0.162,112% (inactive)
CCN1CCN(c2ccc(C(C)(C)NC(=O)c3cc4[nH]c5ccccc5c(=O)c4cc3F)cn2)CC1 (10 µM),0.572,55% (active)
N=C(N)NS(=O)(=O)c1ccc(N)cc1 [sulfaguanidine] (10 µM),0.00117,108% (inactive)
Cn1cc(C2=C(c3ccc(Cl)cc3Cl)C(=O)NC2=O)c2ccccc21 (10 µM),0.00458,102% (inactive)
O=C(O)C[CH2][Ge](=[O])[O][Ge](=[O])[CH2]CC(=O)O [propagermanium] (10 µM),0.128,94% (inactive)
CN(CCOc1ccc(C[C@H](Nc2ccccc2C(=O)c2ccccc2)C(=O)O)cc1)c1ccccn1 (10 µM),0.317,70% (inactive)
CC[C@H](CO)Nc1nc(NCc2ccccc2)c2ncn(C(C)C)c2n1 [roscovitine] (10 µM),-0.0602,96% (inactive)
CC(=O)NCCCS(=O)(=O)O [acamprosate] (10 µM),0.0831,102% (inactive)
CCOc1ccccc1C(=O)O [2-ethoxybenzoic-acid] (10 µM),0.0437,115% (inactive)
CCOC(=O)[C@@H](C)Oc1ccc(Oc2nc3ccc(Cl)cc3o2)cc1 [fenoxaprop-p-ethyl] (10 µM),-0.0825,106% (inactive)
CCCCCCCCCCCCCCCCCCCCCC(=O)O (10 µM),0.0564,108% (inactive)
CCn1c(-c2nonc2N)nc2c(C#CC(C)(C)O)ncc(OC[C@H]3CCCNC3)c21 (10 µM),0.337,105% (inactive)
Nc1cc(N2CCCCC2)nc(N)[n+]1[O-] [minoxidil] (10 µM),0.0795,104% (inactive)
C=C1/C(=C\C=C2/CCC[C@]3(C)[C@@H]([C@H](C)CCCC(O)(C(F)(F)F)C(F)(F)F)CC[C@@H]23)C[C@@H](O)C[C@@H]1O [falecalcitriol] (10 µM),0.0244,95.5% (inactive)
COC[C@H](C)Oc1cc(O[C@@H](C)Cc2ccccc2)cc(C(=O)Nc2ccc(C(=O)O)cn2)c1 (10 µM),-0.163,100% (inactive)
COC(=O)N[C@H](C(=O)N[C@@H](Cc1ccccc1)[C@@H](O)CN(Cc1ccc(-c2ccccn2)cc1)NC(=O)[C@@H](NC(=O)OC)C(C)(C)C)C(C)(C)C [atazanavir] (10 µM),0.129,112% (inactive)
Cn1ncnc1[C@H]1c2n[nH]c(=O)c3cc(F)cc(c23)N[C@@H]1c1ccc(F)cc1 [talazoparib] (0.833333 µM),-0.223,113% (inactive)
